The values that follow come from PubChem BioAssay (NCI).

Structures are written as SMILES. Compounds without any hit were thinned out: in the full panel of roughly 83,000, 20% have a hit.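 Method: cells in 96-well plates; compound added at one concentration; 48 h incubation; percent growth measured; values under 10 scored active.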 A number with no mark means an inactive call. Calls of active or inactive are those of the source.

Common to all, as to assay: NCI-60 one-dose screen, 48 h (100 = growth as untreated, 0 = no growth, -100 = all killed)
Conditions in all cases: 10 µM unless noted

Test [1] relates to HCT-15 colon.
In test [2] the test system is HT29 colon.
For test [3], the system named is SNB-75 CNS.
Test [4] relates to SNB-19 CNS.
The subject of test [5] is U251 CNS.
The subject of test [6] is PC-3 prostate.
Test [7] has as its system SK-MEL-5 melanoma.
In test [8] the test system is UACC-62 melanoma.
Test [9] has as its system LOX IMVI melanoma.
For test [10], the system named is SK-MEL-28 melanoma.

As for `O=C(N/N=C\c1cc(Br)ccc1O)c1ccncc1`, the growth in test [1] was 21.4%; in test [2], 36.3%; in test [3], 76.4%; in test [4], 53.7%; in test [5], 28.6%; in test [6], 48.3%. Moreover, the growth in [7] is 39.8%; in test [8], 1.24% (active); in [9], 18%; in test [10] it was 45.8%.
Regarding `CC(=O)Oc1c(Cl)c(Cl)c(Cl)c(Cl)c1Cl`, the growth in test [1] is 95%; in test [2], 99.9%; in test [3], 80.1%; in [4], 96.3%; in test [5] it was 94.7%; in [6], 91.1%. The growth is 102% in [7], 88% in test [8], 93.1% in test [9] and 104% in test [10].
As for `CCN1C(=O)C(C)C=C(C)C=C1C` (stereo not given), the growth in test [1] is 99.9%; in test [2], 111%; in test [3], 104%; in test [4] it was 109%; in test [5] it was 111%; in test [6] it was 123%. The growth is 98.1% in test [7], 103% in test [8], 103% in test [9] and 116% in [10].
Consider `CCN(CC)CC(=O)Nc1c(C)ccc(N)c1C`, for which the growth is 97.1% in [1]; 91.7% in test [2]; 91.7% in test [3]; 100% in test [4]; 96.1% in test [5]; 97.5% in test [6]. Further, the growth in [7] is 99.6%; in test [8] it was 97.6%; in test [9], 96.4%; in test [10], 107%.
Regarding `CCCCCCCCCCCC1=NC(C)(C)CN1CCO`, the growth in test [1] was 18%; in test [2], -25.2% (active); in [3], 65.2%; in test [4], 100%; in test [5] it was 21.8%; in [6], 42.5%. The growth was 58.9% in test [7], -14.3% (active) in [8], 6.59% (active) in test [9] and 68.5% in [10].
In the case of `O=C1/C(=C/c2ccccc2)SC(=Nc2ccccc2)N1Nc1ccccc1`, the growth in test [1] is 9.11% (active); in test [2] it was 5.63% (active); in test [3], 24.2%; in test [4] it was 23.3%; in test [5] it was 6.12% (active); in test [6], 9.43% (active). Further, the growth is -95.7% (active) in test [7], -4.34% (active) in test [8], -62.1% (active) in test [9] and 8.52% (active) in test [10].
Regarding `O=C(N/N=C/c1ccc([N+](=O)[O-])cc1)c1ccccc1Nc1ccnc(C(F)(F)F)c1`, the growth in [1] was 89.9%; in test [2], 101%; in test [3], 77.2%; in test [4] it was 82.4%; in test [5], 88.7%; in test [6], 72.9%. The growth was -99% (active) in [7], 57.6% in [8], 78.2% in [9] and 104% in test [10].
As for `CCOC(=O)C1OC2(CCCC2)OC1C(=O)OCC` (stereo not given), the growth in [1] was 106%; in test [2] it was 99.2%; in [3], 104%; in test [4], 99.3%; in test [5], 109%; in [6], 97.6%. Further, the growth in test [7] was 101%; in test [8], 96.7%; in test [9] it was 102%; in test [10], 122%.
With `COc1cc(-c2nn(C(=O)NCCN3CCN(C)CC3)cc2-c2ccncc2)ccc1Cl`, the growth in test [1] was 88.7%; in [2], 47%; in test [3], 42.3%; in test [4], 77.5%; in test [5], 80.9%; in test [6], 74.3%. Also, the growth in [7] is 62.4%; in test [8], 57.6%; in test [9] it was 85.9%; in test [10], 68.1%.
Turning to `CCCNCCC(C)=O`, the growth in test [1] was 111%; in test [2], 98.1%; in test [3], 107%; in test [4] it was 97.1%; in test [5], 68.8%; in test [6], 97.1%. The growth was 115% in test [7], 98% in test [8], 94.5% in test [9] and 108% in [10].
Consider `Cc1ccc(C)c2c1SC1=NNC(Oc3ccc(Cl)cc3)=C(C#N)C(=N)N12`, for which the growth was 104% in test [1]; 103% in [2]; 92.2% in test [3]; 110% in test [4]; 98.4% in test [5]; 85% in test [6]. Besides, the growth in [7] was 93.5%; in test [8] it was 97.1%; in test [9] it was 99.7%; in [10], 107%.
`COc1cc(/C=N/NC(=O)Cn2c(-c3ccc(C)o3)nc3ccccc32)ccc1OCc1ccccc1`: the growth was 74.1% in test [1]; 87.2% in [2]; 83.2% in [3]; 79.6% in [4]; 88.5% in test [5]; 63.1% in test [6]. Also, the growth in test [7] is 76.6%; in [8], 77.8%; in [9], 88.1%; in [10], 99.1%.
Regarding `COc1cc(CN(CCC(O)N2CCCC2=O)Cc2ccc3c(c2)OCO3)cc(OC)c1OC` (stereo not given), the growth in test [1] was 97.5%; in test [2], 98.3%; in test [3], 93.7%; in test [4], 99.5%; in [5], 102%; in [6] it was 89.5%. Further, the growth in test [7] was 111%; in [8], 101%; in [9] it was 94.9%; in test [10], 117%.
`CC(C)CCC(=O)[C@@H](C)[C@H]1[C@@H](OC2OCC(O)C(O)C2NS(C)(=O)=O)C[C@H]2[C@@H]3CC=C4C[C@@H](O)CC[C@]4(C)[C@H]3CC[C@]12C` (stereo not given in full): the growth was 14% in test [1]; 19.6% in test [2]; 22.2% in test [3]; 32.1% in [4]; 5.29% (active) in [5]; 4.46% (active) in test [6]. Also, the growth in test [7] is 7.33% (active); in test [8], -22% (active); in test [9] it was 21.9%; in test [10], -36.1% (active).
As to `CCN(CC)c1ccc(/C=N/NC(=O)C[N+](C)(C)C)cc1`, the growth in test [1] was 101%; in test [2], 103%; in [3] it was 93.8%; in test [4], 113%; in test [5], 102%; in test [6] it was 95.7%. For the same molecule, the growth in [7] is 104%; in test [8] it was 101%; in test [9], 97%; in test [10] it was 108%.
For `Oc1c(C(Nc2ccccc2Br)c2ccccc2)ccc2cccnc12` (stereo not given), the growth in test [1] was 26.5%; in [2], 24%; in test [3] it was 60.4%; in test [4] it was 31.7%; in [5], 12.9%; in [6], 48.6%. The growth was 2.41% (active) in test [7], -26.3% (active) in test [8], 10.5% in test [9] and 39.2% in test [10].
With `COc1cc2c(=O)n(CCCN(C)C)c3c4cc[nH]c4ncc3c2cc1OC`, the growth in test [1] is 54.7%; in test [2], 16.2%; in test [3], 47.9%; in test [4], 36.6%; in test [5], 35.1%; in test [6], 32.8%. Moreover, the growth is 80.9% in [7], 54.5% in test [8], 25.3% in [9] and 89.9% in test [10].
`Cc1cc2nc(CN)[nH]c2cc1C`: the growth in test [1] was 109%; in [2], 51.3%; in test [3] it was 92%; in [4], 102%; in test [5], 100%; in [6], 99.8%. For the same molecule, the growth in [7] was 104%; in [8], 113%; in [9] it was 109%; in test [10] it was 108%.
Consider `Cc1cc(C#Cc2ccc(C(C)(C)C)cc2)ccc1-n1c(/C=C/c2c(Cl)cccc2Cl)nc2ccccc2c1=O`, for which the growth in test [1] was 90.9%; in [2], 93.2%; in test [3] it was 82%; in [4] it was 105%; in test [5], 93.9%; in test [6] it was 80.8%. Further, the growth in [7] was 106%; in test [8], 101%; in test [9], 87.3%; in test [10] it was 126%.
Take `CCCC(CCC)(C(N)=O)C(=O)O`: the growth in test [1] is 105%; in test [2], 101%; in [3], 104%; in test [4] it was 112%; in [5], 106%; in test [6] it was 121%. The growth is 110% in test [7], 106% in test [8], 93.5% in test [9] and 113% in test [10].
